SMILES strings stand for the structures. About 83,000 compounds went through this panel and 20% of them were active in at least one assay; those are over-represented in the sample as a whole.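 Growth was measured after 48 h exposure to one concentration of compound in 96-well plates. Values under 10 count as active.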 Values without a mark were called inactive. The source made the active and inactive calls.

Data on 8 compounds can be found in PubChem BioAssay (NCI).

Among the test systems are NCI-H23 lung; NCI-H226 lung; NCI-H322M lung; HOP-62 NSCLC; NCI-H460 lung; HOP-92 NSCLC; NCI-H522 lung; A549/ATCC NSCLC; 786-0 renal; COLO 205 colon; DU-145 prostate; K-562 leukemia; MALME-3M melanoma; MDA-MB-231 breast; RXF 393 renal; SF-268 CNS; SF-295 CNS; SF-539 CNS; UACC-257 melanoma; M14 melanoma.
Holding throughout (experiment): NCI-60 one-dose screen, 48 h (100 = growth as untreated, 0 = no growth, -100 = all killed)
Holding throughout (settings): 10 µM unless noted

With `COC(=O)c1ccc2[nH]c(O)c(C(=Nc3ccc(N(C)C(=O)CN4CCN(C)CC4)cc3)c3ccccc3)c2c1`, the growth was 31.1% in the test on NCI-H23 lung; 19% in the test on NCI-H226 lung; 76.8% with NCI-H322M lung; 26.1% with HOP-62 NSCLC; 24.9% with NCI-H460 lung; 59.7% with HOP-92 NSCLC. The growth in the test on NCI-H522 lung was 50.3%; in the test on A549/ATCC NSCLC it was 39.4%; with 786-0 renal, 1.61% (active); in the test on COLO 205 colon, 11.4%; in the test with DU-145 prostate, 21.5%; in the test on K-562 leukemia, 9.67% (active). The growth is -6.01% (active) in the test with MALME-3M melanoma; 22.6% in the test on MDA-MB-231 breast; -39.3% (active) with RXF 393 renal; 27.7% in the test on SF-268 CNS; 27.3% with SF-295 CNS; -25.5% (active) in the test on SF-539 CNS. In addition, the growth was 35.4% in the test with UACC-257 melanoma and 11.2% in the test on M14 melanoma.

For the compound `COc1ccc(C(=O)n2nc(-c3ccccc3)nc2N)cc1OC`, the growth was 93.9% with NCI-H23 lung; 79.9% in the test on NCI-H226 lung; 89.1% in the test with NCI-H322M lung; 79.7% with HOP-62 NSCLC; 98.3% with NCI-H460 lung; 67% with HOP-92 NSCLC. Besides, the growth with NCI-H522 lung is 85.4%; in the test with A549/ATCC NSCLC, 95.1%; in the test with 786-0 renal it was 96.1%; in the test on COLO 205 colon, 103%; in the test on DU-145 prostate, 104%; in the test with K-562 leukemia, 80.1%. Also, the growth is 102% with MALME-3M melanoma; 85.1% with MDA-MB-231 breast; 98.3% in the test on RXF 393 renal; 95.4% in the test on SF-268 CNS; 103% in the test on SF-295 CNS; 91% with SF-539 CNS. In addition, the growth was 98.4% with UACC-257 melanoma and 105% with M14 melanoma.

As for `CCCCC1CCCC12NC(=O)NC2=O` (stereo not given), the growth was 99.3% with NCI-H23 lung; 88.5% in the test on NCI-H226 lung; 98.3% with NCI-H322M lung; 99.3% in the test with HOP-62 NSCLC; 117% in the test on NCI-H460 lung; 93.6% in the test on HOP-92 NSCLC. The growth in the test with NCI-H522 lung was 106%; with A549/ATCC NSCLC, 117%; in the test with 786-0 renal it was 105%; with COLO 205 colon, 120%; in the test with DU-145 prostate it was 109%; with K-562 leukemia, 127%. In addition, the growth in the test with MALME-3M melanoma is 100%; with MDA-MB-231 breast, 107%; in the test on RXF 393 renal, 113%; in the test with SF-268 CNS it was 99.5%; with SF-295 CNS it was 109%; in the test on SF-539 CNS it was 113%. Also, the growth is 112% in the test on UACC-257 melanoma and 109% in the test on M14 melanoma.

As for `CNCCCNc1nc2ccccc2c2c(=O)c3cc(OC)ccc3sc12`, the growth in the test on NCI-H23 lung is 79.6%; in the test on NCI-H226 lung it was 95.6%; in the test on NCI-H322M lung it was 85.7%; in the test on HOP-62 NSCLC, 80.2%; with NCI-H460 lung it was 5.64% (active); in the test with HOP-92 NSCLC, 52.4%. For the same compound, the growth with NCI-H522 lung is 85.7%; in the test with A549/ATCC NSCLC, 76.1%; with 786-0 renal it was 79.1%; with COLO 205 colon it was -1.42% (active); with DU-145 prostate it was 65.4%; in the test with K-562 leukemia, -20.3% (active). Also, the growth is 99.4% in the test with MALME-3M melanoma; 20% in the test with MDA-MB-231 breast; 63.7% in the test on RXF 393 renal; 77.4% in the test with SF-268 CNS; 94.7% with SF-295 CNS; 66.4% in the test on SF-539 CNS. The figures for the growth with UACC-257 melanoma and in the test on M14 melanoma were 99.1% and 29.9%, respectively.

`CCOC(=O)/C=C1\S/C(=N\Nc2ccc([N+](=O)[O-])cc2[N+](=O)[O-])N(Cc2ccccc2)C1=O`: the growth with NCI-H23 lung was 76.8%; in the test on NCI-H226 lung it was 93.1%; with NCI-H322M lung, 97.9%; in the test with HOP-62 NSCLC, 103%; with NCI-H460 lung, 93.1%; in the test with HOP-92 NSCLC, 71.5%. For the same compound, the growth with NCI-H522 lung was 68.6%; with A549/ATCC NSCLC, 93.2%; in the test on 786-0 renal, 91.2%; with COLO 205 colon it was 99.1%; with DU-145 prostate, 81.4%; in the test on K-562 leukemia, 54.7%. For the same compound, the growth in the test on MALME-3M melanoma was 93.1%; in the test on MDA-MB-231 breast, 84.9%; in the test on RXF 393 renal, 78%; in the test with SF-268 CNS it was 89.7%; with SF-295 CNS, 95.1%; in the test on SF-539 CNS it was 99.6%. In addition, the growth is 90.1% in the test with UACC-257 melanoma and 100% in the test on M14 melanoma.

Regarding `CCOC(=O)c1cnn2c3ccccc3n(S(=O)(=O)c3ccc(OC)cc3)c12`, the growth with NCI-H23 lung was 28.2%; in the test on NCI-H226 lung, 19.9%; with NCI-H322M lung, 53.7%; in the test on HOP-62 NSCLC, 35%; with NCI-H460 lung it was 18.4%; in the test with HOP-92 NSCLC, 59.9%. Besides, the growth in the test with NCI-H522 lung was 20.6%; with A549/ATCC NSCLC, 28.5%; in the test on 786-0 renal, 40.5%; in the test on COLO 205 colon it was -19.4% (active); with DU-145 prostate, 14.8%; with K-562 leukemia it was 11.2%. In addition, the growth in the test on MALME-3M melanoma is 60.7%; with MDA-MB-231 breast, 10.2%; in the test on RXF 393 renal, -6.6% (active); in the test on SF-268 CNS, 44.7%; in the test with SF-295 CNS, 14.1%; in the test with SF-539 CNS, -3.57% (active). The growth in the test on UACC-257 melanoma is 80.1%; with M14 melanoma, 25.3%.

For the compound `O=C(/C=C/c1sc(Cl)nc1Cl)c1ccc(Br)cc1`, the growth is 85.8% in the test with NCI-H23 lung; 81.6% with NCI-H226 lung; 100% in the test on NCI-H322M lung; 97.3% in the test on HOP-62 NSCLC; 103% in the test on NCI-H460 lung; 90.2% with HOP-92 NSCLC. In addition, the growth is 86.6% in the test with NCI-H522 lung; 96.1% in the test with A549/ATCC NSCLC; 92.2% in the test with 786-0 renal; 78.8% in the test with COLO 205 colon; 98.6% in the test with DU-145 prostate; 9.52% (active) in the test on K-562 leukemia. In addition, the growth in the test on MALME-3M melanoma is 83.6%; in the test on MDA-MB-231 breast, 90.4%; in the test on RXF 393 renal, 85.5%; in the test on SF-268 CNS, 94.1%; in the test on SF-295 CNS, 95.9%; with SF-539 CNS it was 71.1%. For the same compound, the growth with UACC-257 melanoma was 98.3%; in the test on M14 melanoma, 67.8%.

Consider `COc1cc(C(=O)/C=C/c2sc(Cl)nc2Cl)cc(OC)c1OC`, for which the growth was 33.9% in the test with NCI-H23 lung; 80.5% in the test on NCI-H226 lung; 85.4% with NCI-H322M lung; 85% in the test with HOP-62 NSCLC; 83.9% in the test on NCI-H460 lung; 51.4% in the test with HOP-92 NSCLC. Further, the growth in the test with NCI-H522 lung was 33.6%; in the test on A549/ATCC NSCLC, 90.6%; in the test with 786-0 renal, 79.2%; in the test with COLO 205 colon it was -19.7% (active); in the test with DU-145 prostate it was 43.5%; in the test with K-562 leukemia, 3.23% (active). For the same compound, the growth with MALME-3M melanoma is -35.1% (active); in the test with MDA-MB-231 breast, 31.7%; in the test with RXF 393 renal, -28.9% (active); in the test on SF-268 CNS, 61.5%; in the test on SF-295 CNS, 92.8%; in the test on SF-539 CNS it was -11.9% (active). For the same compound, the growth is 70.8% in the test with UACC-257 melanoma and 42.3% in the test with M14 melanoma.
